According to PubChem BioAssay AID602448 (National Center for Advancing Translational Sciences (NCATS), 2012):
Activity calls are given as the source filed them.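 How the source made its calls: active means max inhibition of at least 60%; inconclusive means max inhibition above 30% but below 60%; inactive means max inhibition of 30% or less.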

molecular target: Follicle-stimulating hormone receptor (Homo sapiens) (UniProt P23945); test: qHTS for antagonists of the Thyroid Stimulation Hormone Receptor: Hit Validation with Follickle Stimulating Hormone Receptor (FSHR); details: FSHR-expressing cells, cAMP HTRF, antagonist counterscreen; stronger effect = higher value
Sequence (P23945 whole entry, looked up): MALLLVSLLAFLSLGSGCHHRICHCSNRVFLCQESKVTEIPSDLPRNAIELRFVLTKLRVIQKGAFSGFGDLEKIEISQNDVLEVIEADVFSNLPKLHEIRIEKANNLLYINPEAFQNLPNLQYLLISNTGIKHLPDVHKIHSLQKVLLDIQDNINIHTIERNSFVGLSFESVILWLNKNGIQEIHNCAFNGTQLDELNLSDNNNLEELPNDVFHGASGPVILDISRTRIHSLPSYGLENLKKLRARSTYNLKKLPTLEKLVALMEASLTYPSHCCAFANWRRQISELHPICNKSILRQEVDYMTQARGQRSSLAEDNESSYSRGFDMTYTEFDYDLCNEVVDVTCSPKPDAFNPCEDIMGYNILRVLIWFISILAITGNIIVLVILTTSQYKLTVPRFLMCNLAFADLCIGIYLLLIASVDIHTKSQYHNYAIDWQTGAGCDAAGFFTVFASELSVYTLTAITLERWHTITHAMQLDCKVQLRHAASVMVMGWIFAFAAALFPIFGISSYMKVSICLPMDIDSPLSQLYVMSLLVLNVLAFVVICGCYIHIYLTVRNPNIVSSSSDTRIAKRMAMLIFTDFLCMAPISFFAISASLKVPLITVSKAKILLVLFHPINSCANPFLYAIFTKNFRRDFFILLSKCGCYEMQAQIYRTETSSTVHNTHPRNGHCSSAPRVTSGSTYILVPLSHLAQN
Source text: The thyroid-stimulating hormone receptor (TSHR) is a member of the 7 trans-membrane-spanning receptor (7TMR) family of cell surface receptors. TSHR-mediated hyperthyroidism is important in thyroid pathology. The development of small molecule antagonists of TSHR may lead to therapeutic approaches for TSHR-mediated hyperthyroidism caused by constitutively activating mutations or stimulating auto-antibodies associated with Graves' disease. Graves' disease is the leading cause of hyperthyroidism and is caused by autoantibodies that stimulate TSHR (TsAbs) causing thyroid growth and unregulated overproduction of thyroid hormones and existing treatments have liabilities (agranulocytosis). In addition, TSHRs are known to be expressed in multiple extrathyroidal tissues including bone, brain, kidney, testis, fat and cells of the immune system but the role of the TSHR in these tissues is not clear. Therefore, TSHR antagonists/inverse agonists could be used as probes of extrathyroidal TSHR function. Finally, TSHR inverse agonists, which are a subclass of antagonists that inhibit agonist-independent (or basal or constitutive) TSHR signaling, could be used to inhibit TSH-independent signaling in patients with recurrent or metastatic thyroid cancer who are receiving thyroid hormone to suppress TSH. In collaboration between scientist from the NCGC and the NIDDK, a miniaturized HTRF high-throughput screen was developed. It's a cell based assay, where an anti cAMP antibody contains a fluorescent cryptate tag (excitation 337 nm; emission 620 nm) and the acceptor is cAMP-d2 (excitation 620 nm; emission 665 nm). When antibody and cAMP-d2 interact and are excited by a 337 nm light, a FRET occurs resulting in emission at 665 nm. The assay is competition between cAMP-d2 and cAMP (from the cell lysate). The homogeneous protocol allows for one step dispense after stimulation that is automation friendly. This is a hit validation assay in a counterscreen using FSHR, a closely related hormone receptor NIH Chemical Genomics Center [NCGC] NIH Molecular Libraries Probe Centers Network [MLPCN] Grant: MH090855 Assay Provider: Marvin Gershengorn, NIDDK
An anti cAMP antibody contains a fluorescent cryptate tag (excitation 337 nm; emission 620 nm) and the acceptor is cAMP-d2 (excitation 620 nm; emission 665 nm). When antibody and cAMP-d2 interact and are excited by a 337 nm light, a FRET occurs resulting in emission at 665 nm. The assay is competition between cAMP-d2 and cAMP (from the cell lysate). The homogeneous protocol allows for one step dispense after stimulation that is automation friendly.

Compound	max inhibition
Cc1ccc(-n2[nH]c(C)c(/C=N/Nc3ccc([N+](=O)[O-])cc3[N+](=O)[O-])c2=O)cc1C	81.1% (active)
COc1ccc(OCC(=O)NC(=S)Nc2ccc(N3CCOCC3)c(Cl)c2)cc1	87.6% (active)
O=C(COc1cccc2ccccc12)Nc1ccc(Cl)cc1C(=O)O	62.5% (active)
CCC(=O)OCCNc1cc(Sc2nccn2C)c2nonc2c1[N+](=O)[O-]	20%
O=C1/C(=C\c2cc([N+](=O)[O-])ccc2O)SC(=S)N1Cc1ccc(Cl)cc1	94.2% (active)
O=c1cc(C(F)(F)F)[nH]c2c(C(F)(F)F)cccc12	82.4% (active)
CC(=O)Oc1c(C)cc(Cl)cc1C(=O)Nc1ccc([N+](=O)[O-])cc1Cl	63.6% (active)
COc1ccc(-c2csc(/C(C#N)=C\c3ccc(O)c([N+](=O)[O-])c3)n2)cc1OC	87.2% (active)
